Screen size: about 5,500 compounds; about 2,000 (36%) were called active. Inconclusive results (about 18%) are left out. Cut-off read from the data, not from the text of the source: active = normalized growth mostly below about 0.91 (no sharp cut-off); inconclusive = no clear call, values can overlap the other calls; inactive = mostly above about 0.92. This is one part of the list.
Experiment: chemical genetic growth profiling, strain panel (AID 1159580);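 note: tested at 20 µM; growth read once vehicle control cultures reached saturation at 30 °C; 1 = growth at the plate median or of vehicle wells; lower values mean less growth of the strain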
Settings: S. cerevisiae deletion strains, growth OD
[1] = locus YAL040C, strain CLN3, active compounds read low
[2] = locus YCL061C, strain MRC1 (second series), active compounds read low
[3] = locus YDR363W, strain ESC2, active compounds read low
[4] = locus YER002W, strain NOP16, active compounds read low
[5] = locus YGR078C, strain PAC10, active compounds read low
[6] = locus YNL175C, strain NOP13, active compounds read low
[7] = locus YNL197C, strain WHI3, active compounds read low
[8] = locus YNL224C, strain SQS1, active compounds read low
[9] = locus YNL322C, strain KRE1, active compounds read low
[10] = locus YOR083W, strain WHI5 (second series), active compounds read low

Measured: normalized growth

NC(N)=Nc1ccc2[nH]c3c(c2c1)C[C@@]1(O)[C@H]2Cc4ccc(O)c5c4[C@@]1(CCN2CC1CC1)[C@H]3O5
inactive: locus YAL013W, strain DEP1, active compounds read low 1.02 | [1] 1.07 | [2] 0.991 | locus YDR150W, strain NUM1, active compounds read low 0.986 | [3] 1.04 | [4] 1.01 | [5] 0.991 | locus YJR075W, strain HOC1, active compounds read low 1.01 | [6] 0.998 | [7] 0.985 | [8] 1 | [9] 1.03 | [10] 0.97

Oc1ccc(C2CNCc3sccc32)cc1O (stereo unspecified)
active: [9] 0.892
inactive: [1] 1.01 | [2] 0.962 | [3] 0.999 | [4] 1 | [5] 0.998 | locus YMR263W, strain SAP30, active compounds read low 1 | locus YNL128W, strain TEP1, active compounds read low 1.01 | locus YNL153C, strain GIM3, active compounds read low 0.963 | [6] 0.995 | [7] 0.995 | [8] 1 | [10] 1
